Potency and outcome data for 38 molecules are collected here from PubChem BioAssay (NCATS).

Inconclusive results are not listed. The source made the active and inactive calls. The call rests on the fitted dose curve; in most records, active means well fitted curve in the direction sought with a large enough effect; inconclusive means small, poorly fitted or top-dose-only effect, or another doubt; inactive means no such curve, though single readings can be large; an effect the other way counts as inactive or inconclusive.

For test [1], the target named is Metallo-beta-lactamase type 2 (Klebsiella pneumoniae) (UniProt C7C422). The experiment in a line: qHTS to identify inhibitors of the New Delhi Metallo-beta-lactamase (NDM): assay validation screen against the NCATS LOPAC Collection (AID 1794843). Further: potency means the concentration at half of the fitted maximal effect. Put shortly: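 Nitrocefin hydrolysis (50 uM substrate stock) by NDM-1, 2 nM final, was followed by 485 nm absorbance after compound preincubation; buffer was 50 mM HEPES pH 7.0, 1 uM ZnSO4, 0.01% Tween20.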
Sequence of Metallo-beta-lactamase type 2 (Klebsiella pneumoniae) (C7C422 whole entry, looked up): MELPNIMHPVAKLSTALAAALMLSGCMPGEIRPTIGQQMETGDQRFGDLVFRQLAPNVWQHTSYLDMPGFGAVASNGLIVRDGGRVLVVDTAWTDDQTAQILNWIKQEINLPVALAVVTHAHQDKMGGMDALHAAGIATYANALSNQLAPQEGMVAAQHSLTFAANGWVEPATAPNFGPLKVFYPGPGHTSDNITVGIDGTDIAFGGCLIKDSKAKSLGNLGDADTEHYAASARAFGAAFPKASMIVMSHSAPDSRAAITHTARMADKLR

For test [2], the target named is Glutathione peroxidase 1 (Homo sapiens) (UniProt P07203). The experiment in a line: Primary qHTS Assay for Inhibitors of Recombinant Selenoprotein Glutathione Peroxidase 1 (GPX1) (AID 1845191). Further: nearly all actives have a fitted effect of over 65% in size. A digest of the protocol: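 GR-coupled assay: compounds preincubated 30 min at room temperature with GPX1, then reaction started with CHP; final 10 nM GPX1, 1 mM GSH, 0.5 mM CHP, 0.5 mM NADPH, 100 nM GR, 0.01% BSA, pH 7.5 Tris buffer. NADPH fluorescence (340/450 nm) read at 0 and 15 min.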
Sequence of Glutathione peroxidase 1 (Homo sapiens) (P07203 whole entry, looked up): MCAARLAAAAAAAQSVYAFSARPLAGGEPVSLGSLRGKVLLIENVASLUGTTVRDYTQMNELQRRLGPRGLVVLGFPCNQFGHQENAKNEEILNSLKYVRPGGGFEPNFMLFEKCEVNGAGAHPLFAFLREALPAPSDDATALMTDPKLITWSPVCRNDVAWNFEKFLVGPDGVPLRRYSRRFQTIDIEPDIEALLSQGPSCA

Test [3] concerns the target Phospholipid hydroperoxide glutathione peroxidase GPX4 (Homo sapiens) (UniProt P36969). The test is described as follows: Primary qHTS Assay for Inhibitors of Recombinant Selenoprotein Glutathione Peroxidase 4 (GPX4) (AID 1845192). Further: nearly all actives have a fitted effect of over 65% in size. A digest of the protocol:
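GR-coupled assay: recombinant GPX4 preincubated 30 min with compound at room temperature; final 200 nM GPX4, 1 mM GSH, 0.5 mM cumene hydroperoxide, 0.5 mM NADPH, 100 nM GR, 0.01% BSA, pH 7.5 Tris. NADPH fluorescence (340/450 nm) read at 0 and 15 min.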

The target of test [4] is Luciferin 4-monooxygenase (Photinus pyralis) (UniProt P08659). The experiment in a line: Primary firefly luciferase (FLuc) qHTS assay for identification of artifact compounds. (AID 1845220). Further: nearly all actives have a fitted effect of over 60% in size. A digest of the protocol:
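D-luciferin and ATP (10 uM each, final) in Tris acetate buffer pH 7.6 were incubated with compounds for 15 min at room temperature. The reaction was started with 10 nM Photinus pyralis luciferase and luminescence read after 5 min. Percent inhibition was fitted to a 4-parameter Hill equation.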

Test [5] in a line: Primary fluorescence-based thiol-reactive (MSTI) qHTS assay for identification of artifact compounds. (AID 1845221).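 Further: series mostly up to about 54 µM; thiol-reactive compounds lower the probe fluorescence signal; nearly all actives have a fitted effect of over 65% in size.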 Put shortly: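 Probe: MSTI 4 uM, PBS pH 7.4, 2% DMSO. Incubation 1 h, RT, light-protected. Readout fluorescence 525/598 nm.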
The test system of test [6] is Nanoluciferase (engineered Oplophorus gracilirostris luciferase). The experiment in a line: Primary Nanoluciferase (NLuc) qHTS assay for identification of artifact compounds. (AID 1845222). Further: series mostly up to about 54 µM. A digest of the protocol:
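Diluted conditioned medium from NLuc-expressing S16 cells treated with compounds for 15 min at room temperature, then Nano-Glo substrate added; luminescence read after 5 min. Percent inhibition versus no-enzyme and DMSO controls fitted to 4-parameter Hill equation.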

The nature of test [7]: Primary redox qHTS assay for identification of artifact compounds. (AID 1845223). A digest of the protocol:
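Amplex Red (25 uM) and HRP (250 mU/mL) in HBSS, with compounds for 15 min, then 250 uM DTT for 30 min, room temperature, dark. Fluorescence 525/598 nm read; normalized to DMSO and 10 uM DA3003; Hill fit.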

Sequence of Phospholipid hydroperoxide glutathione peroxidase GPX4 (Homo sapiens) (P36969 whole entry, looked up): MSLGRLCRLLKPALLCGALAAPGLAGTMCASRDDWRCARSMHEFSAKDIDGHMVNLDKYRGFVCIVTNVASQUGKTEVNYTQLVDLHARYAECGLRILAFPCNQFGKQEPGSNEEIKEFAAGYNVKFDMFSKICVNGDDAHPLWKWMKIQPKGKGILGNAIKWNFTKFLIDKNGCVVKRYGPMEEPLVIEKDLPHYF

`O=C(c1ccc(Cl)cc1)N1CCN(c2ccc([N+](=O)[O-])c3ncccc23)CC1`: the Potency entry in test [1], in test [2] and in test [3] was “inactive” throughout.
Turning to `CNc1ncnc2c1ncn2[C@@H]1O[C@H](CO)[C@@H](O)[C@H]1O`, the Potency entry in test [1], in test [2] and in test [3] was “inactive” throughout.
For `CNC(=O)[C@H]1O[C@@H](n2cnc3c(NCc4cccc(I)c4)ncnc32)[C@H](O)[C@@H]1O`, the Potency entry in test [1], in test [2] and in test [3] was “inactive” each time.
As for `O=[N+]([O-])c1ccc(CSc2ncnc3c2ncn3[C@@H]2O[C@H](CO)[C@@H](O)[C@H]2O)cc1`, the Potency entry in test [1], in test [2] and in test [3] was “inactive” throughout.
Consider `O=c1[nH]c2cc([N+](=O)[O-])c([N+](=O)[O-])cc2[nH]c1=O`, for which the Potency result in test [1], in test [2] and in test [3] was “inactive” each time.
As to `Nc1nc(Cl)nc2c1ncn2[C@@H]1O[C@H](COP(=O)(O)OP(=O)(O)OP(=O)(O)O)[C@@H](O)[C@H]1O`, the Potency result in test [1], in test [2] and in test [3] was “inactive” each time.
Consider `CN1C2CCC1CC(OC(=O)C(O)c1ccccc1)C2` (stereo not drawn), for which the Potency result in test [1], in test [2] and in test [3] was “inactive” each time.
For the molecule `O=C(O)c1cc(=O)c2c(Cl)cc(Cl)cc2[nH]1`, the Potency entry in test [1], in test [2] and in test [3] was “inactive” each time.
In the case of `Clc1ccc(N2CCN(Cc3c[nH]c4ncccc34)CC2)cc1`, the Potency result in test [1], in test [2] and in test [3] was “inactive” each time.
Take `S=c1[nH]c(-c2ccccc2)cn1-c1ccccc1`: the Potency result in test [1], in test [2] and in test [3] was “inactive” each time.
As to `CC(=O)SCC[N+](C)(C)C`, the Potency result in test [1], in test [2] and in test [3] was “inactive” throughout.
With `CCCC(CCC)C(=O)OC1CC2CCC(C1)[N+]2(C)C` (stereo not drawn), the Potency result in test [1], in test [2] and in test [3] was “inactive” each time.
Regarding `O=Nc1ccc2oc(=O)ccc2c1`, the Potency entry in test [1], in test [2] and in test [3] was “inactive” in each case.
`CC(C)CC(NP(=O)(O)O[C@@H]1O[C@@H](C)[C@H](O)[C@@H](O)[C@H]1O)C(=O)NC(Cc1c[nH]c2ccccc12)C(=O)O` (stereo partly drawn): the Potency result in test [1], in test [2] and in test [3] was “inactive” in each case.
For the molecule `O=C(NOCC1CC1)c1cc(Br)c(F)c(F)c1Nc1ccc(I)cc1Cl`, the Potency result in test [1], in test [2] and in test [3] was “inactive” in each case.
With `S=C(S)OC1CC2CC1C1CCCC21` (stereo not drawn), the Potency result in test [1], in test [2] and in test [3] was “inactive” throughout.
As for `O=C(/C=C/c1ccc(O)c(O)c1)OCCc1ccccc1`, the Potency entry in test [1], in test [2] and in test [3] was “inactive” in each case.
Turning to `NCC1OC(O[C@H]2[C@H](O)[C@@H](OC3C(O)C(N)CC(N)C3OC3OC(CO)C(O)C(O)C3N)O[C@@H]2CO)C(N)C(O)C1O` (stereo partly drawn), the Potency entry in test [1], in test [2] and in test [3] was “inactive” throughout.
In the case of `Clc1ccc(N2CCN(Cc3cc4ccccn4n3)CC2)cc1`, the Potency result in test [1], in test [2] and in test [3] was “inactive” in each case.
`COc1cc(C(O)CO)ccc1OS(=O)(=O)O` (stereo not drawn): the Potency result in test [1], in test [2] and in test [3] was “inactive” in each case.
As to `CCCCCCCCCCCCCCCCCCN(CCCCCCCCCCCCCCCCCC)CCCN(CCO)CCO`, the Potency result in test [1], in test [2] and in test [3] was “inactive” throughout.
For `CC(C)(C)c1ccc(S(=O)(=O)/C=C/C#N)cc1`, the Potency entry in test [1], in test [2] and in test [3] was “inactive” each time.
`O=C(O)CNC(=O)C(CS)Cc1ccccc1` (stereo not drawn): the Potency entry in test [1], in test [2] and in test [3] was “inactive” each time.
For the molecule `NC[C@@H]1O[C@H](C23CC4CC(CC(C4)C2)C3)Cc2c1ccc(O)c2O`, the Potency result in test [1], in test [2] and in test [3] was “inactive” in each case.
`OCC1O[C@H](O)C(Cl)C(O)C1O` (stereo partly drawn): the Potency entry in test [1], in test [2] and in test [3] was “inactive” in each case.
On to `O=C1NC(=O)/C(=C/c2ccc3nccnc3c2)S1`, for which the Potency result in test [1], in test [2] and in test [3] was “inactive” each time.
`Nc1nc2c(ncn2[C@@H]2O[C@H](CO)[C@@H](O)[C@@H]2O)c(=O)[nH]1`: the Potency entry in test [1], in test [2] and in test [3] was “inactive” each time.
In the case of `N#C/C(=C\c1ccc(O)c(O)c1)C(=O)c1ccc(O)c(O)c1`, the Potency entry in test [1], in test [2] and in test [3] was “inactive” throughout.
On to `CC(=O)N[C@H](C(=O)O)C(C)(C)SN=O`, for which the Potency result in test [1], in test [2] and in test [3] was “inactive” each time.
For `Fc1ccc(C(OCCCc2cnc[nH]2)c2ccc(F)cc2)cc1`, the Potency result in test [1], in test [2] and in test [3] was “inactive” each time.
For `NC[C@H]1O[C@@H](n2cnc3c(N)ncnc32)[C@H](O)[C@@H]1O`, the Potency result in test [1], in test [2] and in test [3] was “inactive” throughout.
With `Cn1cc(C2=C(c3ccc(Cl)cc3Cl)C(=O)NC2=O)c2ccccc21`, the Potency result in test [1], in test [2] and in test [3] was “inactive” each time.
`CC(C)(NS(=O)(=O)c1ccc(Oc2ccc(F)cc2)cc1)C(=O)NO`: the Potency entry in test [1], in test [2] and in test [3] was “inactive” throughout.
In the case of `CCC(CO)Nc1nc(NCc2ccccc2)c2ncn(C(C)C)c2n1` (stereo not drawn), the Potency result in test [1], in test [2] and in test [3] was “inactive” each time.
With `COc1cccc(OC)c1OCCNCC1COc2ccccc2O1` (stereo not drawn), the Potency result in test [1], in test [2] and in test [3] was “inactive” throughout.
Turning to `c1cnc2c(c1)ccc1cccnc12`, in test [1], the Potency is 20 µM (active). For the same molecule, the Potency entry in test [2] and in test [3] was “inactive” throughout.
In the case of `CS(=O)(=O)c1ccc(-n2nc(C(F)(F)F)cc2-c2ccc(F)cc2)cc1`, the Potency result in test [1], in test [2], in test [3], in test [4] and in test [6] was “inactive” in each case. The call in test [5] and in test [7] was inactive.
Turning to `COc1ccc(/C=C2\COc3ccc(C)cc3C2=O)cc1O`, the Potency entry in test [1], in test [2] and in test [3] was “inactive” in each case.
